Data as given in PubChem BioAssay (NCATS).
Records with an inconclusive call do not appear. The source made the active and inactive calls. Calls follow the shape of the dose curve; as a rule, active = well fitted curve in the direction sought with a large enough effect; inconclusive = small, poorly fitted or top-dose-only effect, or another doubt; inactive = no such curve, though single readings can be large; an effect the other way counts as inactive or inconclusive.

Legend:
CAOV3 = assay: Primary qHTS to identify gynecologic anti-cancer compounds using libraries of approved drugs and bioactive compounds (AID 1345084); conditions: Gynecologic cancer cell panel viability, ATPlite luminescence, 48 h; series mostly up to 57.5 µM; also: nearly all actives have a fitted effect of over 55% in size
Procedure, shortened: (§1)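 In this quantitative HTS, cell killing is estimated from loss of ATP-dependent luciferase light. Cells see five compound concentrations over a 48 h exposure.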

CASKI = assay: as above; conditions: Gynecologic cancer cell panel viability, ATPlite luminescence, 48 h; series mostly up to 57.5 µM
Procedure, shortened: as §1

HeLa = assay: as above; conditions: Gynecologic cancer cell panel viability, ATPlite luminescence, 48 h; series mostly up to 57.5 µM
Procedure, shortened: as §1

Hek293T = assay: as above; conditions: Gynecologic cancer cell panel viability, ATPlite luminescence, 48 h, control line for the selectivity index; series mostly up to 57.5 µM
Procedure, shortened: as §1

JEG-3 = assay: as above; conditions: Gynecologic cancer cell panel viability, ATPlite luminescence, 48 h; series mostly up to 57.5 µM
Procedure, shortened: as §1

OV90 = assay: as above; conditions: Gynecologic cancer cell panel viability, ATPlite luminescence, 48 h; series mostly up to 57.5 µM
Procedure, shortened: as §1

PA-1 = assay: as above; conditions: Gynecologic cancer cell panel viability, ATPlite luminescence, 48 h; series mostly up to 57.5 µM
Procedure, shortened: as §1

Tov-21-G = assay: as above; conditions: Gynecologic cancer cell panel viability, ATPlite luminescence, 48 h; series mostly up to 57.5 µM
Procedure, shortened: as §1

Tov112D = assay: as above; conditions: Gynecologic cancer cell panel viability, ATPlite luminescence, 48 h; series mostly up to 57.5 µM
Procedure, shortened: as §1

SKOV3 = assay: as above; conditions: Gynecologic cancer cell panel viability, ATPlite luminescence, 48 h; series mostly up to 57.5 µM
Procedure, shortened: as §1

[1] = qHTS assay to identify inhibitors of the type 1 interferon - major histocompatibility complex class I in skeletal muscle: Counter screen cell viability and HiBit confirmation (AID 1347412); conditions: iHSKM muscle cells + IFN-b, HiBiT or CellTiter-Glo, 24 h; for activity change, negative = inhibition: at 45.9 µM (top of the series); as to all read-outs here: nearly all actives have a fitted effect of over 60% in size
Procedure, shortened: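 CRISPR HLA-B*08:01-HiBit immortalized human myoblasts (C25cl48) stimulated with 4 ng/ml IFN-beta and compounds (12-point 1:3, top 46 uM final) for 24 h at 37 C. Duplicate plates read by HiBit lytic luminescence or CellTiter Glo ATP.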

Es-2 = assay: Primary qHTS to identify gynecologic anti-cancer compounds using libraries of approved drugs and bioactive compounds (AID 1345084); conditions: Gynecologic cancer cell panel viability, ATPlite luminescence, 48 h; series mostly up to 57.5 µM; also: nearly all actives have a fitted effect of over 55% in size
Procedure, shortened: as §1
% is scaled to controls: 0 for no effect and ±100 for the full control effect; potency is read from the fitted curve at half-maximal effect.

C=CC(=O)Nc1cc(Nc2ncc(Cl)c(-c3c[nH]c4ccccc34)n2)c(OC)cc1N(C)CCN(C)C
active: Potency (CAOV3) 17.8 µM | Potency (CASKI) 2.24 µM | Potency (HeLa) 12.6 µM | Potency (Hek293T) 11.2 µM | Potency (JEG-3) 12.6 µM | Potency (OV90) 3.98 µM | Potency (PA-1) 6.31 µM | Potency (Tov-21-G) 15.8 µM | Potency (Tov112D) 15.8 µM

CN1CCN(C2CCC(n3cc(-c4ccc(Oc5ccccc5)cc4)c4c(N)ncnc43)CC2)CC1 (stereo not drawn)
inactive: Potency (Hek293T) | Potency (JEG-3)
active: Potency (CAOV3) 28.2 µM | Potency (CASKI) 15.8 µM | Potency (HeLa) 22.4 µM | Potency (OV90) 17.8 µM | Potency (PA-1) 3.55 µM | Potency (SKOV3) 3.55 µM | Potency ([1]; HiBiT) 15.7 µM | Potency ([1]; Viability) 11.1 µM

CN1CCN(Cc2ccc(-c3cnc4[nH]cc(-c5ccc6[nH]ccc6c5)c4c3)cc2)CC1
active: Potency (CAOV3) 22.4 µM | Potency (Es-2) 22.4 µM | Potency (HeLa) 31.6 µM | Potency (OV90) 10 µM | Potency (PA-1) 12.6 µM | Potency (SKOV3) 14.1 µM | Potency (Tov-21-G) 20 µM

NCCCNc1ccc(Nc2nccc(Nc3cc(C4CC4)[nH]n3)n2)cc1
inactive: Potency (JEG-3)
active: Potency (CASKI) 3.98 µM | Potency (Es-2) 2.24 µM | Potency (HeLa) 4.47 µM | Potency (Hek293T) 1.41 µM | Potency (OV90) 8.91 µM | Potency (PA-1) 1.12 µM | Potency (SKOV3) 7.08 µM | Potency (Tov-21-G) 3.98 µM | Potency (Tov112D) 2.82 µM

C=CC(=O)Nc1cc(Nc2nccc(-c3c[nH]c4ccccc34)n2)c(OC)cc1N(C)CCN(C)C
active: Potency (CAOV3) 28.2 µM | Potency (CASKI) 28.2 µM | Potency (Es-2) 20 µM | Potency (HeLa) 15.8 µM | Potency (PA-1) 4.47 µM

CO[C@@H](C)Cn1c(=O)n(C)c2cnc3ccc(-c4cncc(C(C)(C)O)c4)cc3c21
active: Potency (CASKI) 5.01 µM | Potency (HeLa) 6.31 µM | Potency (Hek293T) 0.562 µM | Potency (JEG-3) 31.6 µM | Potency (PA-1) 0.891 µM

C=C1C(OC(C)=O)CCC2(C)CC3(OC)OC(=O)C(C)=C3CC12 (stereo not drawn)
inactive: Potency (Es-2) | Potency (HeLa) | Potency (Hek293T) | Potency (PA-1) | Potency (Tov-21-G) | Potency (Tov112D)

C=C1C(=O)O[C@@H]2[C@H]1CCC(C)=C1CCC(=O)O[C@]12C
inactive: Potency (CASKI) | Potency (HeLa) | Potency (Tov112D)

CNC(=O)c1ccccc1Nc1nc(Nc2ccc3c(c2OC)CCC[C@@H](N2CCN(CCO)CC2)C3)ncc1Cl
active: Potency (CASKI) 12.6 µM | Potency (OV90) 7.94 µM | Potency (PA-1) 10 µM | Potency (Tov-21-G) 10 µM

CS(=O)(=O)N1CCC(NC(=O)c2[nH]ncc2NC(=O)c2c(Cl)cccc2Cl)CC1
active: Potency (CASKI) 7.94 µM | Potency (Es-2) 4.47 µM | Potency (HeLa) 10 µM | Potency (Hek293T) 5.01 µM | Potency (PA-1) 3.98 µM | Potency (Tov112D) 8.91 µM | Potency ([1]; HiBiT) 1.98 µM
inactive: Potency (JEG-3) | activity change, negative = inhibition ([1]; Viability) 12.3%

COc1ncc(Nc2ncc([C@H](C)N3CCN(S(C)(=O)=O)CC3)cc2-c2nc(C)nc(N)n2)cc1F
active: Potency (CASKI) 1 µM | Potency (Hek293T) 0.794 µM | Potency (SKOV3) 2.82 µM
inactive: Potency (Es-2) | Potency (OV90) | Potency (Tov112D)

COc1cc2ncnc(N3CCC(Oc4cnc5ccccc5n4)C3)c2cc1OC (stereo not drawn)
active: Potency (CASKI) 7.08 µM | Potency (Es-2) 3.98 µM | Potency (HeLa) 1.78 µM | Potency (Hek293T) 3.55 µM | Potency (Tov112D) 1 µM

C=C(C)C(=O)O[C@H]1CC2=CC(C/C(C)=C\[C@H]3OC(=O)C(=C)[C@H]13)OC2=O (stereo partly drawn)
inactive: Potency (CASKI) | Potency (HeLa) | Potency (JEG-3) | Potency (OV90) | Potency (SKOV3) | Potency (Tov112D)

CC(=O)SCC(=O)c1ccc(NS(=O)(=O)c2ccc(OCCCN(C)C)cc2)nc1
active: Potency (Es-2) 14.1 µM | Potency (HeLa) 10 µM | Potency (JEG-3) 15.8 µM | Potency (PA-1) 2.82 µM | Potency (Tov-21-G) 11.2 µM

COc1cc2c(cc1OC)-c1[nH]nc(Nc3cccc(F)c3)c1C2
active: Potency (CASKI) 0.891 µM | Potency (Es-2) 1.41 µM | Potency (HeLa) 0.562 µM | Potency (PA-1) 0.316 µM | Potency (Tov-21-G) 2.24 µM | Potency (Tov112D) 0.282 µM

CN(C)C/C=C/C(=O)Nc1cccc(C(=O)Nc2cccc(Nc3ncc(Cl)c(-c4c[nH]c5ccccc45)n3)c2)c1
active: Potency (CASKI) 1.58 µM | Potency (Es-2) 8.91 µM | Potency (HeLa) 2 µM | Potency (PA-1) 2.82 µM | Potency (Tov112D) 1.26 µM | Potency ([1]; HiBiT) 1.11 µM
inactive: activity change, negative = inhibition ([1]; Viability) 0.891%

CC(=O)c1cc(C(=O)N[C@@H](C)Cn2ccc(-c3ccc(C#N)c(Cl)c3)n2)[nH]n1
inactive: Potency (CASKI) | Potency (Es-2) | Potency (HeLa) | Potency (JEG-3) | Potency (PA-1) | Potency (Tov-21-G) | Potency (Tov112D)

CN(C)C1CCN(C(=O)c2ccc(NC(=O)Nc3ccc(-c4nc(N5CCOCC5)nc(N5CCOCC5)n4)cc3)cc2)CC1
active: Potency (CASKI) 0.282 µM | Potency (HeLa) 0.562 µM | Potency (Hek293T) 0.398 µM
